# Six1-Eya2 inh = qHTS Assay for Inhibitors of the Six1/Eya2 Interaction; AlphaScreen GST-Six1/His-Eya2 binding, biochemical; stronger effect = lower value; activity change, % (no concentration beside the values); 360,000 compounds, 0.56% hits; AID 651725, 2012; in the data active means activity change below about -65%; inconclusive means mostly about -30% to -63%
#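 AlphaScreen with GST-Six1 and His-Eya2 (5X mix: 250 nM and 500 nM), glutathione donor and nickel acceptor beads; buffer 50 mM Tris pH 8.0, 300 mM NaCl, 1 mM TCEP; 1 h at 37 C in the dark.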
# TDP1 block = qHTS Assay for Inhibitors of Tyrosyl-DNA Phosphodiesterase (TDP1) | Tyrosyl-DNA phosphodiesterase 1 (Homo sapiens), Q9NUW8 | recombinant TDP1, AlphaScreen DNA substrate cleavage | Potency, µM (titrated, usually from 130 µM), for the others: at the top dose activity change, negative = inhibition, hits mostly inhibitors | 350,000 compounds, 0.28% hits; further: potency means the concentration at half of the fitted maximal effect; nearly all actives have a fitted effect of over 40% in size
# Target sequence (Q9NUW8 whole entry, looked up): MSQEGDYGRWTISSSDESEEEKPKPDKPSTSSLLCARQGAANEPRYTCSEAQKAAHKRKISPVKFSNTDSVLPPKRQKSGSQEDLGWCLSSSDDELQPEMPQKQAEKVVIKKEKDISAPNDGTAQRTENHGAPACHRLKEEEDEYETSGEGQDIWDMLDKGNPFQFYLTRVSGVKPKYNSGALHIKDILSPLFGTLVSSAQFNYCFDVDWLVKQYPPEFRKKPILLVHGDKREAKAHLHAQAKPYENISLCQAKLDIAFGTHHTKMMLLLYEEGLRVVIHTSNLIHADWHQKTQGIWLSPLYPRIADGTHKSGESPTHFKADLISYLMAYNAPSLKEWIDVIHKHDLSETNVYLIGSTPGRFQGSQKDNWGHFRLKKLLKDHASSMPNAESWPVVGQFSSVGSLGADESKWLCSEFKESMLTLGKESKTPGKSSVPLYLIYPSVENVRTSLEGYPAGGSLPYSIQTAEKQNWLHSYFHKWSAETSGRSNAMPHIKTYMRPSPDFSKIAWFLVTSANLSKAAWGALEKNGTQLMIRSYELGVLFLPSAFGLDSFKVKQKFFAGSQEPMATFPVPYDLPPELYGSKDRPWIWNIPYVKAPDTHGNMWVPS
#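 E. coli-derived human Tdp1, 1 nM final. Cpd preinc 15 min RT; substrate 15 nM final, 5 min RT; AS bead mix 10 ug/ml final, 10 min RT. Signal loss = tyrosine-FITC cleavage. No-enzyme wells = max signal.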
# TDP1 cell noCPT = qHTS for Inhibitors of human tyrosyl-DNA phosphodiesterase 1 (TDP1): qHTS in cells in absence of CPT. DT40 Tdp1-/- hTDP1 cells, no CPT, ATP luminescence, 48 h. Potency, µM (series often up to 46.2 µM), for inactives: at the top dose activity change, negative = growth inhibition, most hits filed as inhibitors. 420,000 compounds, 15% hits; further: potency means the concentration at half of the fitted maximal effect; nearly all actives have a fitted effect of over 55% in size
#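 Readout: luminescence from CellTiter-Glo after 30 min in the dark at RT. Cells: DT40 Tdp1-/- with stable hTDP1, 400/well. Exposure: compounds alone, ≥48 hr, 37 °C.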
# TDP1 cell CPT = qHTS for Inhibitors of human tyrosyl-DNA phosphodiesterase 1 (TDP1): qHTS in cells in presence of CPT | chicken DT40 Tdp1-/-;hTDP1 cells + 20 nM CPT, ATP luminescence, 48 h | Potency, µM (highest dose often 46.2 µM), for the others: top-dose activity change, negative = growth inhibition, hits mostly inhibitors | 420,000 compounds, 12% hits; further: potency means the concentration at half of the fitted maximal effect; nearly all actives have a fitted effect of over 55% in size
#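 Cell growth measured by CellTiter-Glo luminescence after a minimum 48 h, 37 C compound exposure with 20 nM CPT in Tdp1-knockout DT40 cells stably expressing hTDP1, seeded 400/well; qHTS titration format.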
# CtBP-E1A inh = qHTS Assay for Inhibitors of the CtBP/E1A Interaction; 340,000 compounds, 0.49% hits; activity change, % (concentration not given with the values); AlphaScreen GST-E1A/His-CtBP binding, 1536-well; stronger effect = lower value; in the data active means activity change below about -65%; inconclusive means mostly about -30% to -63%
#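 Steps: dispense buffer (Tris pH 8.0, NaCl 300 mM, TCEP 1 mM, BSA, Tween 20); add 5X protein mix (GST-E1A, His-CtBP, 125 nM each); pin 23 nL compound; 2 h at 37 °C, dark; add 5X beads (50 ug/mL); 1 h; read.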
# IL-1B inflam inh = qHTS for Inhibitors of Inflammasome Signaling: IL-1-beta AlphaLISA Primary Screen; THP-1 LPS/ATP IL-1B secretion, AlphaLISA, 16 h; stronger effect = lower value; 360,000 compounds, 4.7% hits; activity change, % at 57.5 µM; AID 743279, 2014; in the data active means activity change below about -50%; inconclusive means mostly about -30% to -49%
#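 THP-1 cells pretreated 1 hr with compounds (up to 57.5 uM final), then stimulated with LPS (250 ng/mL final) plus ATP (1.25 mM final); secreted IL-1B measured by AlphaLISA after 16 hr, decreased signal indicating inhibition.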
# Starred values were filed as active, the others as inactive; ? = inconclusive; nt = no result given; ! = repeats disagree; [ ] = remark or other dose. In the library only some 18% were active in any assay of this set; here they are far more common. Unless noted, the call rests on the fitted dose curve; in most records, active means well fitted curve in the direction sought with a large enough effect; inconclusive means small, poorly fitted or top-dose-only effect, or another doubt; inactive means no such curve, though single readings can be large; an effect the other way counts as inactive or inconclusive. On the % scale 0 is the no-effect control and ±100 the full control effect.
SMILES,Six1-Eya2 inh,TDP1 block,TDP1 cell noCPT,TDP1 cell CPT,CtBP-E1A inh,IL-1B inflam inh
C[N+]12CCC(CC1)C(C#N)(N1CCOCC1)C2 (centres undefined),4,3%,3%,2%,-3,-12
Cc1ccccc1N1C(=O)NC(=O)/C(=C\c2ccc3c(c2)CCCN3Cc2ccccc2)C1=O,-6,0%,?,-27%,4,-13
COc1ccc(NC(=O)CCc2nc(C3=CCN(Cc4cccc(Cl)c4)CC3)no2)c(OC)c1,nt,14%,18µM*,5.8µM*,nt,nt
O=[N+]([O-])c1ccc(NCCO)c2ncccc12,-14,5%,-28%,-4%,11,14
O=C1C=CC(=O)C2C1C1(Cl)C(Cl)=C(Cl)C2(Cl)C1(Cl)Cl (centres undefined),-9,nt,?,?,-4,-103*
O=C(/C=C/c1ccc(Cl)cc1)N[C@@]12CCC(=O)[C@@H]3Oc4c(O)ccc5c4[C@@]31CCN(CC1CC1)C2C5,nt,6%,10µM*,13µM*,nt,nt
c1ccc2c(c1)CCCC2,nt,11%,nt,nt,nt,nt
CC1(C)S[C@@H]2[C@H](N)C(=O)N2C1C(=O)O (some centres undefined),nt,-1%,nt,nt,nt,nt
O=C(NCc1ccc(C(=O)N2CCC3(CC2)OCCO3)cc1)c1ccc2c(c1)OCO2,1,3%,-24%,-15%,0,5
O=c1[nH]c2ccccc2n1C1CCN(C(CCc2ccccc2)c2nnnn2-c2ccc3c(c2)OCCO3)CC1 (centres undefined),-18,nt,2.9µM*,3.7µM*,-14,?
COC(=O)C1=C(c2ccc(F)cc2OCc2ccccc2)C[C@@H]2CC[C@H]1N2C(=O)NC1CCCCC1,-8,0%,?,?,0,-21
CCN1CCC(O)(c2ccccc2)C(C(=O)c2ccccc2)C1 (centres undefined),-3,nt,4.1µM*,2.6µM*,-1,-15
CCOc1ccc(-c2cc(C)[n+](CCO)c(-c3ccc(OCC)cc3)c2)cc1,1,5%,0.65µM*,1.5µM*,-14,-75*
COC(=O)C1=C(c2cccc(OCc3ccccc3)c2)C[C@@H]2CC[C@H]1N2C(=O)NCc1cccc(OC)c1,-11,0%,15µM*,23µM*,-4,?
CCNC(=O)O/N=C(\C)c1sc(-c2ccc(Cl)cc2)nc1C,0,-1%,18µM*,26µM*,-26,-14
Oc1ccc(-[n+]2c(-c3ccccc3)cc(-c3ccccc3)cc2-c2ccccc2)cc1,-9,3%,0.65µM*,1.2µM*,-8,-95*
Clc1cccc(C(c2ccc3nc[nH]c3c2)n2ccnc2)c1 (centres undefined),nt,nt,27µM*,?,nt,nt
CCC(=NC1CC1)c1c(O)n(-c2ccc(OC)cc2)c(=O)[nH]c1=O,7,-3%,-1%,2%,0,-3
CCCCCn1c(=O)c(C(=O)Nc2ncccc2C)c(O)c2ccccc21,0,nt,?,?,1,4
COc1ccc(CC2(CCc3ccncc3)C(=O)NC(=O)NC2=O)cc1OC,10,5%,-18%,-18%,nt,14
Cc1ccc(-c2nc3ccccc3c(=O)n2-c2ccncc2)cc1,4,3%,?,-27%,1,-7
CCN(CC)c1ccc(N=Cc2c(O)n(Cc3ccccc3)c(=O)[nH]c2=O)cc1,-72*!,-6%,9.2µM*,16µM*,48,25
Cc1c(/C=N/O)c2ccccc2n1C,-2,8%,-4%,-2%,-1,-24
COC(=O)[C@]1(C)CC[C@@]2(C)CC[C@@]3(C)C4=CCc5c(cc(O)c(O)c5C)[C@]4(C)CC[C@@]3(C)C2C1 (some centres undefined),nt,-9%,1.8µM*,4.6µM*,nt,nt
O=C(O)c1ccccc1-c1c2cc(Br)c(=O)cc-2oc2[c]([Hg])c(O)c(Br)cc12,nt,25%,0.58µM*,1.5µM*,nt,nt
SMILES,Six1-Eya2 inh,TDP1 block,TDP1 cell noCPT,TDP1 cell CPT,CtBP-E1A inh,IL-1B inflam inh
C[C@H]1O[C@H]1P(=O)(O)O,5,0%,-11%,11%,8,11
CCOC(=O)C(O)(c1ccc(NC(=S)NC(=O)c2ccc(Cl)cc2Cl)c(C)c1)C(F)(F)F (centres undefined),-5,5%,12µM*,?,-3,-54*
OCC[N+]12CCC(CC1)C(C(O)(c1ccccc1)c1ccccc1)C2 (centres undefined),-15,3%,-1%,7%,5,-17
CCN1CCN(C(=O)COc2ccc(S(=O)(=O)N(C)Cc3ccccc3)cc2)CC1,1,0%,-21%,-18%,1,12
C[n+]1ccc(-c2ccccc2)c2ccccc21,0,2%,2.6µM*,2.3µM*,0,53
OC(CN1CC=C(c2ccccc2)CC1)c1ccccc1 (centres undefined),-1,9%,?,-9%,2,-6
Cc1cc(OCC(=O)NCC(O)c2ccccc2)c2c3c(c(=O)oc2c1)CCCC3 (centres undefined),-3,0%,18µM*,?,-12,-19
COc1cc2[nH]c(=O)n(-c3cccc(Cl)c3)c(=O)c2cc1OC,-3,7%,-8%,-6%,-2,-2
O=C(Nc1ccc2ccccc2c1)c1nn(C23CC4CC(CC(C4)C2)C3)cc1Br,-1,-5%,21µM*,18µM*,2,-6
Cn1cc(C(=O)NC2CC2)c2ccccc21,-3,-4%,-8%,8%,9,-1

# High-throughput results deposited in PubChem by National Center for Advancing Translational Sciences (NCATS).
